High-throughput results as filed in PubChem BioAssay.
NPC1 prom act: NPC1 promoter activation; Potency, µM (top dose mostly 9.22 µM), inactives show top-dose activation, hits mostly activators; 320,000 compounds, 2.4% hits; Huh7 NPC1 promoter luciferase reporter, 24 h; further: % of control where 0% means no effect; nearly all actives have a fitted effect of over 60% in size
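Luminescence from an NPC1 promoter-driven luciferase reporter in stably transfected Huh7 cells was measured after 24 h compound treatment at 37 °C, followed by 10 min ambient incubation with luciferase detection reagent.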
ELG1 genotox: genotoxicity induction in ELG1-luciferase HEK293T cells; HEK293T ELG1-luciferase reporter, luminescence, 16 h; Potency, µM (series often up to 46 µM), without a hit: top-dose activity change, positive = activation, actives largely listed as activators; 330,000 compounds, 1.3% hits; AID 504466; further: % of control where 0% means no effect; nearly all actives have a fitted effect of over 60% in size
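Cells (2,000/well) expressing the ELG1-luciferase fusion are dosed by pin tool and kept 16 hr at 37 °C, 5% CO2. Signal comes from ONE-Glo luciferase reagent after 30 min at room temperature.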
Rab9 promoter act: activates the Rab9 promoter. 320,000 compounds, 2.8% hits. Huh7 Rab9 promoter-luciferase reporter, luminescence, 24 h. Potency, µM (titrated, usually from 9.22 µM), without a hit: top-dose activation, negative = inhibition, actives largely listed as activators; further: % of control where 0% means no effect; nearly all actives have a fitted effect of over 60% in size
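Quantitative HTS format; Huh7 Rab9-luciferase reporter cells (1500/well) receive compound 2 h post-plating, incubate 24 h at 37 °C, then get luciferase reagent for 10 min before luminescence reading.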
Luc counter: counter-screen: inhibitors of Kinase-Glo firefly luciferase; 200,000 compounds, 0.28% hits; AID 1379; Q27757; Kinase-Glo luciferase, ATP luminescence, 8 min; Potency, µM (titrated, usually from 38.3 µM), for inactives: at the top dose activity change, negative = inhibition, usual class: inhibitors; further: on the % scale 0 is the no-effect control and ±100 the full control effect; nearly all actives have a fitted effect of over 60% in size
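Luminescence was the read-out, taken after 8-minute incubation at ambient temperature. Luciferase turned over luciferin with 10 uM ATP in imidazole pH 7.2 buffer containing KCl, MgCl2, Tween 20 and BSA.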
SMN2 splice enh: increases expression of the SMN2 splice variant; Potency, µM (titrated, usually from 46.1 µM), for the others: top-dose activity change, positive = activation, usual class: activators; 210,000 compounds, 2.8% hits; HEK293 SMN2-luciferase splicing reporter, luminescence, 30-36 h; further: % of control where 0% means no effect; nearly all actives have a fitted effect of over 55% in size
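HEK293 cells carry an SMN2 minigene-luciferase reporter in which exon 7 inclusion puts luciferase in frame. Cells were seeded at 2000 cells/well, attached for 10-12 hours, then exposed to compounds for 30-36 hours at 37C before ONE-Glo luminescence.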
FLuc counter: firefly luciferase modulation, counter-screen for miR-21 project | P08659 | purified FLuc, Km substrates, luminescence inhibition | Potency, µM (doses to about 57.5 µM), inactives show at the top dose activity change, negative = inhibition, usual class: inhibitors | 360,000 compounds, 6.9% hits | AID 588342;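 further: plate controls were vehicle for no effect and reference inhibitor for full effect; nearly all actives have a fitted effect of over 55% in size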
Target sequence (P08659 whole entry, looked up): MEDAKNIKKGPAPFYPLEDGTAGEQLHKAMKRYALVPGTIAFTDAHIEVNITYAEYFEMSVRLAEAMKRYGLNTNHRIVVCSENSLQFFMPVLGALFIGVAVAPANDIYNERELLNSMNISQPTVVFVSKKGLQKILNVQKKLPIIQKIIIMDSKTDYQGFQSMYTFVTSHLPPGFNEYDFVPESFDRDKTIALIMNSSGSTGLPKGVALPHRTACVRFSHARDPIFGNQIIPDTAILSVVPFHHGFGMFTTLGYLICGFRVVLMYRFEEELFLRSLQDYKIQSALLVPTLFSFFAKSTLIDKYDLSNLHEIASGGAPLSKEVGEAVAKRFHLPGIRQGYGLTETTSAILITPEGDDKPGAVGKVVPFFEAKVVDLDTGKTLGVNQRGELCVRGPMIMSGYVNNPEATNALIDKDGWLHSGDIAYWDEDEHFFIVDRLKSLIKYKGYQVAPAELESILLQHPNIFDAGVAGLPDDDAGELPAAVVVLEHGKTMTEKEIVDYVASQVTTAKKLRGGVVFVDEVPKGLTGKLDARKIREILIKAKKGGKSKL
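Purified P. pyralis luciferase (10nM final) with 10uM D-luciferin and 10uM ATP (Km levels) in 50mM Tris acetate pH 7.5, 10mM Mg acetate, 0.01% Tween-20, 0.05% BSA; qHTS 6-point titration, ~60 µM downward; luminescence read.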
The depositor's hits bear a star; ? = inconclusive; / = no result given; [ ] = another dose, or the depositor's remark. Compounds with a hit are over-represented: about 7.3% of the library has one in this group of screens. The call rests on the fitted dose curve; in most records, active means well fitted curve in the direction sought with a large enough effect; inconclusive means small, poorly fitted or top-dose-only effect, or another doubt; inactive means no such curve, though single readings can be large; an effect the other way counts as inactive or inconclusive. Potency means the concentration at half of the fitted maximal effect.

SMILES	NPC1 prom act	ELG1 genotox	Rab9 promoter act	Luc counter	SMN2 splice enh	FLuc counter
CC(=O)c1ccc(NC(=O)/C=C/c2ccc(C)o2)cc1	/	/	/	/	13µM*	7.6µM*
N#CC/C(N)=N/NC(=O)CCCNc1ncc(C(F)(F)F)cc1Cl	20%	10%	?	1%	16µM*	-2%
COC(=O)Cc1c(C)c2ccc3c(c2oc1=O)CN(Cc1ccccc1OC)CO3	/	/	/	/	8%	-1%
Cc1cccc(NC(=O)CSc2nnc3c4ccccc4n(C)c3n2)c1	/	/	/	/	-12%	-1%
O=C(O)c1ccc(N=Nc2c(-c3ccccc3)[nH]oc2=O)cc1	?	17%	?	/	/	11µM*
C/C(=N\NC(=O)c1ccc(Cl)cc1)c1cccc(NC(=O)c2cccnc2)c1	22%	-2%	?	-3%	?	3µM*
CN1C(=C2C(=O)OC(C)(C)OC2=O)Sc2ccccc21	3.5µM*	?	2.5µM*	-10%	13%	15µM*
Nc1ncnc(Nc2ccccc2)n1	3%	2%	-2%	/	/	-13%
Cc1ccc(-n2ncc3c(Nc4cccc(C(F)(F)F)c4)ncnc32)cc1C	/	/	/	/	/	15µM*
CCn1cc(C(=O)N2CCN(c3ccccc3F)CC2)c(=O)c2cc(S(=O)(=O)N(C)C)ccc21	/	/	/	/	/	0%
Cc1ccc(S(=O)(=O)NC2CCCC2)cc1C	0%	-1%	4%	-2%	-1%	-2%
O=C(Oc1ccc2ccc(=O)oc2c1)c1ccc([N+](=O)[O-])cc1	-2%	1%	2%	/	/	-5%
COc1cc(Cl)c(C)cc1NC(=O)COc1ccc(C)nc1[N+](=O)[O-]	?	10%	4µM*	/	/	-20%
COc1ccc(CCC(=O)Nc2nc3ccccc3[nH]2)cc1	3.5µM*	?	2.2µM*	-1%	-1%	?
COc1ccc(Nc2nc(-c3cccc(OC)c3O)nc3ccccc23)cc1	?	-5%	13%	/	/	3.8µM*
Cc1cn2c(=O)c(S(=O)(=O)NCc3ccc(F)cc3)c(C)nc2s1	/	/	/	/	/	6%
CCN(CC)c1ccc(C2C(C(=O)OC)=C(C)NC(C)=C2C(=O)OC)cc1	-4%	4%	-8%	-4%	1%	0%
COc1cc(/C=C2\SC(c3ccccc3)=NC2=O)cc(Cl)c1O	-7%	0%	-17%	?	-11%	11µM*
Cc1ccc(-n2cc(CNC(C)Cn3cncn3)c(-c3ccc(F)cc3)n2)cc1 (stereo not given)	2%	0%	-4%	0%	-7%	17µM*
COc1ccc(C)cc1NC1(c2ccccc2)C(=O)c2ccccc2C1=O	/	/	/	/	/	-7%
CCCCCCCCCCCCCCCC(=O)OC(CO)CO	/	/	/	0%	4%	/
Cc1ccccc1NC(=O)NNC(=O)c1ccc2ccccc2c1	-1%	7%	-3%	/	/	-1%
Cc1ccccc1OCC(=O)Nc1ccc(S(=O)(=O)N(Cc2ccccc2)c2ccccc2)cc1	/	/	/	/	/	-7%
CCOC(=O)c1c(C)[nH]c(C)c1S(=O)(=O)N1CCC(C(=O)NCc2ccc(N(C)C)cc2)CC1	/	/	/	/	/	3%
CCc1c(C)sc2c1CCN(Cc1cccc(F)c1)C2c1ccccc1 (stereo not given)	/	/	/	/	/	-6%
SMILES	NPC1 prom act	ELG1 genotox	Rab9 promoter act	Luc counter	SMN2 splice enh	FLuc counter
COc1ccc(-c2coc3cc(OC4OC(CO)C(O)C(O)C4O)ccc3c2=O)cc1 (stereo not given)	1.6µM*	8.2µM*	1.6µM*	/	/	11µM*
Cc1ccc(N=CC2=C(O)CC(C)(C)CC2=O)nc1	0%	1%	1%	-2%	-9%	24µM*
COc1ccc(OC)c(NC(=O)C2CCCN(S(=O)(=O)c3ccc4[nH]c(=O)ccc4c3)C2)c1 (stereo not given)	/	/	/	/	/	3%
Cc1cccc(NC(=O)c2cc(-c3ccc4c(c3)OCCO4)on2)c1	/	/	/	/	/	0.19µM*
CC1=NN(C(N)=S)C(=O)C1N=Nc1ccccc1C (stereo not given)	13%	1%	4%	2%	?	21µM*
Cc1nc2ccccc2c2oc(C(=O)Nc3ccc4c(c3)OCCO4)cc12	12%	-3%	-1%	-1%	-13%	15µM*
CC(C)=CCn1cnc2c1c(=O)n(C)c(=O)n2C	/	/	/	0%	1%	/
CCCCOC(=O)c1ccc(NS(=O)(=O)c2c(C)nc3scc(C)n3c2=O)cc1	/	/	/	/	-42%	?
N.N.N.N.N.N.N.N.N.N.N.N.N.N.O.O.[Ru+4].[Ru+5].[Ru+5]	-12%[46.1 µM]	/	-11%[46.1 µM]	/	/	/
Cc1cccnc1NC(=O)/C=C/c1ccc2c(c1)OCO2	2.5µM*	?	2.8µM*	-4%	16µM*	19µM*
CC(C)Oc1cccc(C(=O)NC(=S)Nc2cccnc2)c1	?	?	?	3%	?	?
O=C(Nc1cccc([N+](=O)[O-])c1)Nc1ccc2c(c1)OCCO2	?	?	1.8µM*	-1%	11µM*	2.7µM*
Cc1cc(Cl)ccc1OCC(=O)N1CCCCC1	?	21µM*	28%	-4%	?	17µM*
O=C1CCCC/C1=N\Nc1ccc(OCc2ccccc2)cc1	24%	2%	?	-2%	5%	-17%
Cc1ccc(C(=O)OCC(=O)c2ccc(CC(=O)N3CCOCC3)s2)c(C)c1	1%	1%	-1%	/	/	17µM*
Cc1cc(C)c(C(=O)COC(=O)c2nn(C)c(=O)c3ccccc23)cc1C	-3%	1%	-5%	/	/	11µM*
Cc1ccccc1-c1nc2sc(-c3ccccc3)cc2c(=O)o1	-34%	6%	9%	-11%	-5%	4.8µM*
CN(CC(=O)NCc1ccc(Cl)cc1)S(=O)(=O)c1ccc2c(c1)c(=O)n(C)c(=O)n2C	/	/	/	/	24%	3%
CCc1ccc(C(=O)Nc2ccc(C)c(NS(C)(=O)=O)c2)cc1	?	1%	13%	/	/	12µM*
O=C1/C(=C/c2ccc(O)cc2)CCc2ccc([N+](=O)[O-])cc21	-6%	0%	-1%	2%	8%	-20%
COc1ccc(C(=O)N/N=C(/C)c2cccc(NC(=O)c3ccncc3)c2)cc1OC	2%	-4%	-2%	/	/	?
COc1ccc(/C=N/Nc2nonc2N)cc1	13%	3%	23%	-5%	5%	?
COc1ccc(NC(=O)c2ccccc2)cc1	3.5µM*	?	1.8µM*	/	/	?
Cc1ccc(NC(=S)NC(=O)Cc2ccccc2)c(O)c1	22%	6%	3%	/	/	15µM*
Cn1c(-n2cccc2)c(-c2c(-c3ccccc3)[nH]c3c2c(=O)n(C)c(=O)n3C)c(=O)n(C)c1=O	/	/	/	/	/	-4%
Cc1ccc(C(=O)CSc2cc(C)[nH]c(=O)n2)cc1	3.2µM*	?	4µM*	/	/	13µM*
